Laboratory results published in PubChem BioAssay (NCI).
About 79,000 compounds went through this panel and 15% of them were active in at least one assay; those are over-represented in the sample as a whole. The source made the active and inactive calls. Cut-off read from the data, not from the text of the source: active = growth inhibition above about 70%; inactive = the rest.

Legend:
[1] = NCI Yeast Anticancer Drug Screen. Data for the rad52 strain (AID 147);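 note: 0% = growth of vehicle-treated control cultures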; conditions: S. cerevisiae rad52 mutant growth inhibition, stronger effect = higher value
How it was run: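 Here a repair-compromised yeast strain receives each compound; its growth is then quantified and normalised to vehicle-only controls.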

[2] = NCI Yeast Anticancer Drug Screen. Data for the wt1 strain (AID 149);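 note: 0% = growth of vehicle-treated wt1 cultures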; conditions: S. cerevisiae wt1 strain (SPY 50644) growth inhibition, stronger effect = higher value
How it was run: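 Readout: yeast growth inhibition, normalised to vehicle controls, in the wt1 strain exposed to test compounds.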

[3] = NCI Yeast Anticancer Drug Screen. Data for the rad50EPP+ strain (AID 151);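 note: 0% = growth of vehicle-treated control cultures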; conditions: S. cerevisiae rad50 mutant strain, stronger effect = higher value
How it was run: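 Read-out is yeast growth inhibition relative to vehicle; cells used were the rad50EPP+ strain.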

[4] = NCI Yeast Anticancer Drug Screen. Data for the mgt1 strain (AID 153); conditions: S. cerevisiae mgt1 mutant growth inhibition, stronger effect = higher value
How it was run: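 Measured: inhibition of mgt1 yeast growth by compound, normalized to vehicle-treated cultures.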

[5] = NCI Yeast Anticancer Drug Screen. Data for the rad50 strain (AID 155);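 note: 0% = growth of vehicle-only cultures of the same strain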; conditions: S. cerevisiae rad50 strain growth inhibition, stronger effect = higher value
How it was run: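 Compounds were tested on a yeast strain with an engineered DNA damage repair alteration; the reported value is growth inhibition normalised to vehicle treatment.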

[6] = NCI Yeast Anticancer Drug Screen. Data for the mec2-1 strain (AID 157); conditions: S. cerevisiae mec2-1 strain, stronger effect = higher value
How it was run: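 Using mec2-1 yeast: add compound, measure growth, express inhibition versus vehicle-treated cultures.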

[7] = NCI Yeast Anticancer Drug Screen. Data for the rad14 strain (AID 159);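 note: 0% = growth of vehicle-treated control cultures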; conditions: S. cerevisiae rad14 strain growth inhibition, stronger effect = higher value
How it was run: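 Compound-treated yeast with a defined DNA-repair lesion; growth inhibition normalised to vehicle-treated cultures.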

[8] = NCI Yeast Anticancer Drug Screen. Data for the sgs1 mgt1 strain (AID 161);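 note: 0% = growth of cultures given vehicle only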; conditions: S. cerevisiae sgs1 mgt1 strain, stronger effect = higher value
How it was run: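 Growth of a repair-deficient yeast mutant was monitored after compound treatment and expressed as inhibition relative to vehicle-treated cultures.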

[9] = NCI Yeast Anticancer Drug Screen. Data for the CLN2oe strain (AID 163);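 note: 0% = growth of vehicle-only control cultures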; conditions: S. cerevisiae CLN2oe strain, stronger effect = higher value
How it was run: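 Whole-cell yeast growth assay. A strain engineered for altered cell-cycle control received compound, and inhibition relative to vehicle-treated cultures was recorded.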

[10] = NCI Yeast Anticancer Drug Screen. Data for the cln2 rad14 strain (AID 165);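 note: 0% = growth equal to vehicle treated cultures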; conditions: S. cerevisiae cln2 rad14 strain, stronger effect = higher value
How it was run: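 Yeast strain cln2 rad14, bearing defects in cell cycle control and DNA repair, serves as the test system; values reflect growth inhibition compared with vehicle.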

[11] = NCI Yeast Anticancer Drug Screen. Data for the bub3 strain (AID 167); conditions: S. cerevisiae bub3 mutant strain, stronger effect = higher value
How it was run: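 Growth of a checkpoint-deficient yeast mutant is measured after compound exposure. Values represent inhibition relative to vehicle.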

[12] = NCI Yeast Anticancer Drug Screen. Data for the wt2 strain (AID 169);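 note: 0% = growth of vehicle-treated yeast cultures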; conditions: S. cerevisiae wt2 strain growth inhibition, stronger effect = higher value
How it was run: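 Treated yeast vs. vehicle-treated yeast: growth inhibition determined.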

[13] = NCI Yeast Anticancer Drug Screen. Data for the mlh1 strain (AID 171);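 note: 0% = growth of vehicle-treated control cultures of the same strain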; conditions: S. cerevisiae mlh1 strain growth inhibition, stronger effect = higher value
How it was run: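 A yeast strain with a defined genetic lesion serves as the test organism. Cultures receive compound or vehicle, and growth is measured.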

[14] = NCI Yeast Anticancer Drug Screen. Data for the sgs1 strain (AID 173);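 note: 0% = growth of vehicle-only control cultures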; conditions: S. cerevisiae sgs1 mutant, stronger effect = higher value
How it was run: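 A genetically defined yeast mutant is incubated with the test compound, and its growth is compared to that of the same strain given vehicle.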

[15] = NCI Yeast Anticancer Drug Screen. Data for the mlh1 rad18 strain (AID 175); conditions: S. cerevisiae mlh1 rad18 strain growth inhibition, stronger effect = higher value
How it was run: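 Steps: expose repair-defective yeast to compound; measure growth; express inhibition against vehicle-treated controls.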

[16] = NCI Yeast Anticancer Drug Screen. Data for the rad18 strain (AID 177); conditions: S. cerevisiae rad18 mutant growth inhibition, stronger effect = higher value
How it was run: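 Measured value is growth inhibition of a yeast strain bearing a DNA repair alteration, referenced to vehicle-treated cells.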

[17] = at 5.0 µM (retest, dose inferred, filed as 0.5)
[18] = at 50.0 µM (retest, dose inferred, filed as 5.0)

Measured: growth inhibition

CCCCCCCCCCCCCCCCCCNc1nc(=O)n(C2CC(OP(=O)(O)OCC3OC(n4cc(F)c(=O)[nH]c4=O)CC3O)C(CO)O2)cc1F (stereo not drawn)
active: [4]; at 100.0 µM 77% | [5]; [18] 88% | [5]; at 50.0 µM 83.9% | [5]; at 100.0 µM 88% | [6]; [18] 91% | [6]; at 50.0 µM 89.4% | [8]; [18] 95% | [8]; at 50.0 µM 87.7% | [10]; at 50.0 µM 86.3% | [11]; [18] 93% | [12]; at 100.0 µM 79% | [13]; at 100.0 µM 75% | [14]; at 100.0 µM 78% | [15]; [18] 93% | [15]; at 50.0 µM 86% | [16]; at 100.0 µM 89%
inactive: [1]; at 1.2 µM 14% | [1]; at 3.7 µM 12% | [1]; at 11.0 µM -1% | [1]; at 33.0 µM 11% | [1]; at 100.0 µM 66% | [2]; at 1.2 µM 4% | [2]; at 3.7 µM -4% | [2]; at 11.0 µM -13% | [2]; at 33.0 µM -8% | [2]; at 100.0 µM 46% | [3]; at 1.2 µM 9% | [3]; at 3.7 µM 12% | [3]; at 11.0 µM 7% | [3]; at 33.0 µM 8% | [3]; at 100.0 µM 23% | [4]; at 1.2 µM 25% | [4]; at 3.7 µM 8% | [4]; at 11.0 µM -1% | [4]; at 33.0 µM 32% | [5]; at 1.2 µM 27% | [5]; at 3.7 µM 28% | [5]; [17] 34% | [5]; at 11.0 µM 22% | [5]; at 33.0 µM 37% | [6]; at 1.2 µM 9% | [6]; at 3.7 µM 15% | [6]; [17] 24% | [6]; at 11.0 µM 3% | [6]; at 33.0 µM -1% | [6]; at 100.0 µM 61% | [7]; at 1.2 µM 9% | [7]; at 3.7 µM 0% | [7]; at 11.0 µM 3% | [7]; at 33.0 µM -4% | [7]; at 100.0 µM 51% | [8]; [17] 59% | [9]; at 1.2 µM -23% | [9]; at 3.7 µM -33% | [9]; at 11.0 µM -42% | [9]; at 33.0 µM -9% | [9]; at 100.0 µM 54% | [10]; [17] 7% | [10]; [18] 68% | [11]; at 1.2 µM 4% | [11]; at 3.7 µM 5% | [11]; [17] 15% | [11]; at 11.0 µM -27% | [11]; at 33.0 µM -10% | [11]; at 50.0 µM 68.3% | [11]; at 100.0 µM 40% | [12]; at 1.2 µM -38% | [12]; at 3.7 µM -34% | [12]; at 11.0 µM -68% | [12]; at 33.0 µM 15% | [13]; at 1.2 µM 10% | [13]; at 3.7 µM 19% | [13]; at 11.0 µM 7% | [13]; at 33.0 µM 18% | [14]; at 1.2 µM 1% | [14]; at 3.7 µM -5% | [14]; at 11.0 µM -9% | [14]; at 33.0 µM 22% | [15]; [17] 34% | [16]; at 1.2 µM 9% | [16]; at 3.7 µM -9% | [16]; at 11.0 µM -16% | [16]; at 33.0 µM 35%

CO[C@@]1([C@@H](Cl)c2ccccc2)C(=O)N(C)/C(=C\c2ccccc2)C(=O)N1C
active: [8]; [18] 96%
inactive: [1]; at 1.2 µM 0% | [1]; at 3.7 µM 1% | [1]; at 11.0 µM 3% | [1]; at 33.0 µM 7% | [1]; at 100.0 µM 8% | [2]; at 1.2 µM 0% | [2]; at 3.7 µM 0% | [2]; at 11.0 µM -2% | [2]; at 33.0 µM -1% | [2]; at 100.0 µM -1% | [3]; at 1.2 µM -1% | [3]; at 3.7 µM -3% | [3]; at 11.0 µM -6% | [3]; at 33.0 µM 0% | [3]; at 100.0 µM 5% | [4]; at 1.2 µM -1% | [4]; at 3.7 µM -1% | [4]; at 11.0 µM -1% | [4]; at 33.0 µM 39% | [4]; at 100.0 µM 50% | [5]; at 1.2 µM 2% | [5]; at 3.7 µM 6% | [5]; [17] -12% | [5]; at 11.0 µM 9% | [5]; at 33.0 µM 11% | [5]; [18] 14% | [5]; at 50.0 µM -7.3% | [5]; at 100.0 µM 15% | [6]; at 1.2 µM -3% | [6]; at 3.7 µM -1% | [6]; [17] -2% | [6]; at 11.0 µM 0% | [6]; at 33.0 µM 4% | [6]; [18] 4% | [6]; at 50.0 µM 11% | [6]; at 100.0 µM 8% | [7]; at 1.2 µM 1% | [7]; at 3.7 µM 3% | [7]; at 11.0 µM 8% | [7]; at 33.0 µM 10% | [7]; at 100.0 µM 11% | [8]; [17] -13% | [8]; at 50.0 µM 43.6% | [9]; at 1.2 µM -1% | [9]; at 3.7 µM 0% | [9]; at 11.0 µM -1% | [9]; at 33.0 µM 5% | [9]; at 100.0 µM 7% | [10]; [17] -8% | [10]; [18] 15% | [10]; at 50.0 µM 36.1% | [11]; at 1.2 µM -1% | [11]; at 3.7 µM -3% | [11]; [17] -11% | [11]; at 11.0 µM 0% | [11]; at 33.0 µM 10% | [11]; [18] 20% | [11]; at 50.0 µM -6.35% | [11]; at 100.0 µM 19%
